Experimental data from PubChem BioAssay (EPA / NIEHS).
Where a structure was tested more than once in an assay, its records may differ in their call. Active and inactive are the calls of the source. Rule for the calls: active = hit-call score of the fitted dose curve at least 0.9, where 1 is the maximum; inactive = score below 0.9.

How the values were obtained:
[1] = APR_HepG2_P-H2AX_72hr: Apredica 72-hour HepG2 Assay for H2AX Phosphorylation (AID 2282916); details: imaging, actives raise or lower the signal;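 note: phospho-histone H2A.x immunostain intensity per cell marking DNA damage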
Procedure, shortened: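 HepG2 cells treated 72 h at 0.39–200 uM, 0.5% DMSO final, duplicates. Formaldehyde-fixed, Triton-permeabilised, immunostained for phospho-H2A.x with Hoechst; fluorescence imaged at 20x, bidirectional fit versus DMSO.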

[2] = APR_HepG2_MitoMembPot_72hr: Apredica 72-hour HepG2 Assay for Mitochondrial Membrane Potential (AID 2282917); details: imaging, actives raise or lower the signal
Procedure, shortened: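 HepG2 cells exposed 72 h to compounds at 0.39–200 uM (0.5% v/v DMSO, duplicates); MitoTracker Red CMXRos 250 nM loaded 30 min before 3.7% formaldehyde fixation, imaged by HCS fluorescence. Bidirectional fit versus DMSO.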

[3] = APR_HepG2_MitoticArrest_72hr: Apredica 72-hour HepG2 Assay for Mitotic Arrest (AID 2282918); details: high-content imaging, actives raise or lower the signal
Procedure, shortened: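 HepG2, 72 hr exposure, 0.39–200 uM in duplicate, 0.5% v/v DMSO final. Formaldehyde-fixed, Triton-permeabilized, anti-phospho-histone H3/FITC plus Hoechst. ArrayScan imaging at 20x; curves fit bidirectionally against DMSO baseline.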

[4] = APR_HepG2_MicrotubuleCSK_72hr: Apredica 72-hour HepG2 Assay for Microtubule CSK Stabilty (AID 2282919); details: HepG2 microtubule cytoskeleton, high-content imaging, actives raise or lower the signal
Procedure, shortened: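 HepG2 human liver cells were dosed for 72 h at ten concentrations from 0.39 to 200 uM in duplicate (0.5% v/v DMSO final). Fixed, permeabilized cells were immunostained for alpha-tubulin (Cy5) with a Hoechst counterstain and imaged at 20x.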

[5] = APR_HepG2_P-H2AX_24hr: Apredica 24-hour HepG2 Assay for H2AX Phosphorylation (AID 2282920); details: high-content imaging, actives raise or lower the signal
Procedure, shortened: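 HCS fluorescence imaging of phospho-H2A.x immunostain (with Hoechst 33342 nuclear counterstain) in HepG2 after 24 hr compound exposure; 10 concentrations, 0.39–200 uM, duplicate wells, 0.5% v/v DMSO. Gain or loss of signal fitted relative to DMSO baseline.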

[6] = APR_HepG2_StressKinase_72hr: Apredica 72-hour HepG2 Assay for Stress Kinase (AID 2282921); details: HepG2 stress kinase (phospho-c-Jun) imaging, actives raise or lower the signal
Procedure, shortened: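 HepG2 cells treated 72 hr with 0.39–200 uM compound, 0.5% v/v DMSO, duplicate wells. After formaldehyde fixation and Triton permeabilization, stained with anti-phospho-c-Jun (1:500) and Cy3 secondary, imaged at 20x. Fitted in both directions against DMSO.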

[7] = APR_HepG2_StressKinase_24hr: Apredica 24-hour HepG2 Assay for Stress Kinase (AID 2282922); details: HepG2 stress kinase (phospho-c-Jun) imaging, actives raise or lower the signal
Procedure, shortened: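 HepG2 cells exposed 24 hr to compound at 0.39–200 uM (10 concentrations, duplicate), 0.5% v/v DMSO final. Fixed in 3.7% formaldehyde, permeabilized with Triton X-100, immunolabeled for phospho-c-Jun with Hoechst 33342; HCS fluorescence imaging, bidirectional fit versus DMSO.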

[8] = APR_HepG2_p53Act_72hr: Apredica 72-hour HepG2 Assay for p53 Activation (AID 2282923); details: high-content imaging, actives raise or lower the signal;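 note: average cellular p53 protein immunofluorescence intensity in HepG2 cells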
Procedure, shortened: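 HepG2 cells exposed 72 h to 0.39–200 uM in 0.5% DMSO, duplicates. Fixed, permeabilized cells immunostained for p53 (Cy5) with Hoechst; imaged at 20x, fluorescence analyzed bidirectionally against DMSO.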

[9] = APR_HepG2_MitoMass_72hr: Apredica 72-hour HepG2 Assay for Mitochondrial Mass (AID 2282924); details: high-content imaging, actives raise or lower the signal;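 note: MitoTracker Red CMXRos stain intensity per cell imaged as mitochondrial mass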
Procedure, shortened: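 HepG2 cells were exposed for 72 hr to compounds at 0.39–200 uM (ten concentrations, duplicate, 0.5% v/v DMSO final). Live cells were stained with 250 nM MitoTracker Red CMXRos for 30 min, then fixed in 3.7% formaldehyde and imaged by HCS fluorescence.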

[10] = APR_HepG2_NuclearSize_72hr: Apredica 72-hour HepG2 Assay for Nuclear Size (AID 2282925); details: high-content imaging, actives raise or lower the signal
Procedure, shortened: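 HepG2 cells were exposed to compounds at ten concentrations from 0.39 to 200 uM (duplicate, 0.5% DMSO final) for 72 hr. After fixation in 3.7% formaldehyde, nuclei were stained with Hoechst 33342 (2 ug/mL) and imaged at 20x.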

[11] = ATG_CRE_CIS: Attagene CIS-FACTORIAL HepG2 Assay for human cAMP Responsive Element (CRE) binding protein 3 (AID 2282926); details: HepG2 CRE cis-reporter, Attagene multiplexed mRNA; actives raise or lower the signal
Procedure, shortened: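 Endogenous CRE-binding activity in HepG2 is reported through a cis-regulated transfected reporter. Following a day of exposure, mRNA levels are determined by reverse transcription PCR and fluorescent fragment analysis; fits run in both directions versus DMSO.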

[12] = target: CCAAT/enhancer-binding protein beta (Homo sapiens) (UniProt P17676); assay: ATG_C_EBP_CIS: Attagene CIS-FACTORIAL HepG2 Assay for human CCAAT/Enhancer Binding Protein (C/EBP) beta (AID 2282927); details: HepG2 Attagene cis-factorial transcription factor reporter; actives raise or lower the signal
CCAAT/enhancer-binding protein beta (Homo sapiens), sequence (P17676 whole entry, looked up): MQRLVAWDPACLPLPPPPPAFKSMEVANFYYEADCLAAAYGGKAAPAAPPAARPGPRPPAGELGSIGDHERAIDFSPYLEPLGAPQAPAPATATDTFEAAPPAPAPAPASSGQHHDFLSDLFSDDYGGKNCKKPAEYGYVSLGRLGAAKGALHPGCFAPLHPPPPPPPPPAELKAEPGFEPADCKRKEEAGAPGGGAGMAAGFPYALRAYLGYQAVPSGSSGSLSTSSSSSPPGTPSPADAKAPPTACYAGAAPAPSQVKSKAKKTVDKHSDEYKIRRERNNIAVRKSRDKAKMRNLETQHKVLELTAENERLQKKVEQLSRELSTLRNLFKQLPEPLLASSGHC
Procedure, shortened: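 Following a 24 h incubation with test chemical, transfected HepG2 cells yielded RNA whose reporter transcripts were quantified by RT-PCR and fluorescent capillary electrophoresis, with DMSO serving as baseline for bidirectional fitting.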

[13] = ATG_CMV_CIS: Attagene CIS-FACTORIAL HepG2 Assay for human CMV (Internal Marker) (AID 2282928); details: HepG2 CMV promoter reporter, transcription factor profiling; actives raise or lower the signal;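 note: endpoint acts as a background internal control marker rather than a target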
Procedure, shortened: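 CMV internal-marker background readout in transiently transfected HepG2 cells bearing cis-regulated reporter units. Reporter mRNA is measured 24 h after dosing by RT-PCR and capillary electrophoresis, with bidirectional fitting against DMSO.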

[14] = ATG_DR4_LXR_CIS: Attagene CIS-FACTORIAL HepG2 Assay for human Liver X Receptor (LXR), DR4 submotif (AID 2282929); details: HepG2 Attagene DR4 cis-reporter, mRNA transcription; actives raise or lower the signal
Procedure, shortened: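 Readout: reporter transcript fluorescence after RT-PCR and capillary electrophoresis, fitted bidirectionally against DMSO controls. Human HepG2 liver cells carried transiently transfected multiplexed reporter constructs; endogenous transcription factor activity measured 24 h post-dosing.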

[15] = target: Aryl hydrocarbon receptor (Homo sapiens) (UniProt P35869); assay: ATG_Ahr_CIS: Attagene CIS-FACTORIAL HepG2 Assay for human Aryl Hydrocarbon Receptor (Ahr) (AID 2282930); details: HepG2 AhR cis-factorial reporter transcription; actives raise or lower the signal
Aryl hydrocarbon receptor (Homo sapiens), sequence (P35869 whole entry, looked up): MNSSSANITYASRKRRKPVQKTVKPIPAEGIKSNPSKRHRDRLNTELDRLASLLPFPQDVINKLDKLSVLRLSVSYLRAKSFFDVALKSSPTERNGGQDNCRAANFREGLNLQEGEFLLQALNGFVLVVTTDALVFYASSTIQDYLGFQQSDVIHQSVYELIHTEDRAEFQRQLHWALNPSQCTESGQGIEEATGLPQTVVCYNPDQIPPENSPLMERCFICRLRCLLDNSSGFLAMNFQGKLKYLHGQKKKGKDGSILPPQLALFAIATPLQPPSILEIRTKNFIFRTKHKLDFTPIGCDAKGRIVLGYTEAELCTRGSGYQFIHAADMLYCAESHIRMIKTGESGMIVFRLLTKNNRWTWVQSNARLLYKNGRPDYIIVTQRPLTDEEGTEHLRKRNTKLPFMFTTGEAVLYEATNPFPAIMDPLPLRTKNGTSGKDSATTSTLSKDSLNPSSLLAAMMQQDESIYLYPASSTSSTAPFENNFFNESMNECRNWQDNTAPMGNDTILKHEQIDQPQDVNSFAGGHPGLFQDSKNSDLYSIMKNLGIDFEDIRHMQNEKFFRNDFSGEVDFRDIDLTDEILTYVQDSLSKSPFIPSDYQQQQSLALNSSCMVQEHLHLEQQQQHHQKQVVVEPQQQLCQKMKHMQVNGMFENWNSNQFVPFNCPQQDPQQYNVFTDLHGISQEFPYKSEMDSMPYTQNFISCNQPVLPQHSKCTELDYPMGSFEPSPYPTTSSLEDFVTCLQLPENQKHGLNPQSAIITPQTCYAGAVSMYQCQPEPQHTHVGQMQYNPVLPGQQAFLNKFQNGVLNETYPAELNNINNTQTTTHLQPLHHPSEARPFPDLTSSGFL
Procedure, shortened: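 Values derive from bidirectional fitting against DMSO negative control. Underlying signal: cis-element reporter mRNA in transiently transfected HepG2, harvested 24 h post-dose and measured by RT-PCR plus capillary electrophoresis.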

[16] = ATG_AP_1_CIS: Attagene CIS-FACTORIAL HepG2 Assay for human Activator Protein 1 (AP-1) (AID 2282931); details: HepG2 Attagene cis-factorial AP-1 reporter mRNA; actives raise or lower the signal
Procedure, shortened: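 Reporter transcripts were measured 24 h after dosing by RT-PCR and capillary electrophoresis of fluorescent fragments. Cells: HepG2 carrying transfected cis-regulated reporter constructs reading endogenous factor activity. Gain or loss fitted against DMSO.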

[17] = ATG_AP_2_CIS: Attagene CIS-FACTORIAL HepG2 Assay for human Activator Protein 2 (AP-2) (AID 2282932); details: HepG2 AP-2 cis-reporter, Attagene transcription factor profiling; actives raise or lower the signal
Procedure, shortened: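 Bidirectional curve fitting against DMSO was applied to reporter mRNA signals from HepG2 cells 24 h after dosing. Cis-promoter reporter units, transiently transfected, were read by RT-PCR plus capillary electrophoresis.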

[18] = ATG_BRE_CIS: Attagene CIS-FACTORIAL HepG2 Assay for human Bone Morphogenetic Protein (BMP) Response Element (BRE) (AID 2282933); details: HepG2 BMP response element reporter, Attagene transcription factor profiling; actives raise or lower the signal
Procedure, shortened: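 A HepG2 multiplex reporter system measured inducible reporter mRNA 24 h post-dosing. Detection: RT-PCR, 6-FAM primer extension, HpaI digestion, capillary electrophoresis. Activity fitted bidirectionally relative to DMSO.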

[19] = target: Retinoic acid receptor alpha (Homo sapiens) (UniProt P10276); assay: ATG_DR5_RAR_CIS: Attagene CIS-FACTORIAL HepG2 Assay for human Retinoic Acid Receptor Alpha (RARE), DR5 submotif (AID 2282934); details: HepG2 Attagene cis-factorial RARE DR5 reporter, mRNA; actives raise or lower the signal;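 for AC50: reporter responds to endogenous RAR alpha beta and gamma in HepG2 not RARA alone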
Retinoic acid receptor alpha (Homo sapiens), sequence (P10276 whole entry, looked up): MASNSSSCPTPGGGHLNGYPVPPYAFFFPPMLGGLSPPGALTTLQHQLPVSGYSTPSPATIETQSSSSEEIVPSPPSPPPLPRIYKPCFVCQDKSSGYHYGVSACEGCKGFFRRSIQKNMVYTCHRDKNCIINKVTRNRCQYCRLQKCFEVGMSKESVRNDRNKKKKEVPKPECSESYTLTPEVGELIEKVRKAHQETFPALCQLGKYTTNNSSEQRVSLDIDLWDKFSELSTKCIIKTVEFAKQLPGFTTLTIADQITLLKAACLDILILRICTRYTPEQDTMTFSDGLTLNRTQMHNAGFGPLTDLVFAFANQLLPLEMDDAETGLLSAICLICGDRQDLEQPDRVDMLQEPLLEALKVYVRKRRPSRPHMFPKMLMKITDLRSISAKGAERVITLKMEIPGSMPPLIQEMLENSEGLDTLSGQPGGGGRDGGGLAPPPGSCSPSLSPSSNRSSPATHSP
Procedure, shortened: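 Endpoint fitted in both directions relative to DMSO as negative control. It reflects DR5 cis-element reporter mRNA induction in transiently transfected HepG2 cells, measured 24 h after dosing through RT-PCR and fluorescent capillary electrophoresis.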

[20] = target: Transcription factor E2F1 (Homo sapiens) (UniProt Q01094); assay: ATG_E2F_CIS: Attagene CIS-FACTORIAL HepG2 Assay for human E2F Transcription Factor 1 (AID 2282935); details: HepG2 Attagene cis-reporter, E2F reporter RNA transcripts; actives raise or lower the signal
Transcription factor E2F1 (Homo sapiens), sequence (Q01094 whole entry, looked up): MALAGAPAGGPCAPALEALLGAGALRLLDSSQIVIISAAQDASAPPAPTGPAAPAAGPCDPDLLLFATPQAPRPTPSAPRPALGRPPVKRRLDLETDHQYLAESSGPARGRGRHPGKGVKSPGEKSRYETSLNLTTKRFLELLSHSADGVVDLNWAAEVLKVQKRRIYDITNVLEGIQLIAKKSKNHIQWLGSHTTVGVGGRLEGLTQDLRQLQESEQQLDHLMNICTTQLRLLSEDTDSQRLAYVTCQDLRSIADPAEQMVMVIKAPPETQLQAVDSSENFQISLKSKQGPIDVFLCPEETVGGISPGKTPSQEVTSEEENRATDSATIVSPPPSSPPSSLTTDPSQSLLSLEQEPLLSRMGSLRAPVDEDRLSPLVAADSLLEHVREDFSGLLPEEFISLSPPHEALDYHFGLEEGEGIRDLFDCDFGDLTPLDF
Procedure, shortened: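 Multiplexed cis-reporter assay: HepG2, transient transfection, 24 h dosing, mRNA quantitation by labeled RT-PCR and CE.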

Measured: AC50

Oc1ccc(Cl)cc1Cl
inactive: all assays above

CC(C)C(=O)OCC(C)(C)C(OC(=O)C(C)C)C(C)C (centres undefined)
active: [15] 69 µM
not listed: [6]
inactive: all other assays above

Clc1ccc(C(c2ccccc2Cl)C(Cl)(Cl)Cl)cc1 (centres undefined)
active: [2] 56.3 µM | [3] 50.9 µM | [5] 82.8 µM | [7] 114 µM | [12] 131 µM | [13] 37.5 µM [middle of 4 runs] | [16] 40.4 µM [middle of 4 runs]
inactive: [1] | [4] | [8] | [9] | [10] | [11] | [12] | [15] | [17] | [18] | [19] | [20]

C=CC(=O)NCNC(=O)C=C
not listed: [15]
inactive: all other assays above

CCC(C)c1cc([N+](=O)[O-])cc([N+](=O)[O-])c1O (centres undefined)
active: [2] 111 µM | [5] 67.4 µM | [9] 72.3 µM | [11] 14 µM | [12] 12.5 µM | [13] 19.6 µM | [16] 10.6 µM | [18] 11.8 µM | [19] 13.2 µM
not listed: [1]
inactive: all other assays above

CC1=C2C[C@H]3[C@@H](CC=C4C[C@@H](O)CC[C@@]43C)[C@@H]2CC[C@]12O[C@@H]1C[C@H](C)CN[C@H]1[C@H]2C
active: [3] 16.5 µM | [5] 33.4 µM | [9] 41.2 µM | [12] 13.9 µM | [14] 13.3 µM | [18] 13.3 µM
not listed: [1] | [6]
inactive: all other assays above
